# Compound activity: PubChem, National Center for Advancing Translational Sciences (NCATS)
# Most compounds without a hit are left out; they make up all but 8.9% or so of the library.
# 12-hLO inh = blocks human 12-lipoxygenase activity. purified 12-hLO, xylenol orange hydroperoxide absorbance. AID 1452. P18054. hit rate 0.12% among 150,000. Potency, µM (doses to about 57.1 µM), inactives show top-dose activity change, negative = inhibition, actives largely listed as inhibitors; also: potency is read from the fitted curve at half-maximal effect; nearly all actives have a fitted effect of over 55% in size
#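 Hydroperoxide formation by human 12-lipoxygenase from 40 uM arachidonic acid was followed colorimetrically via ferric-xylenol orange complex, using the 573/405 nm absorbance ratio. Enzyme concentration was 150 nM, with 30 min reaction at room temperature.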
# ALDH1A1 inh = inhibitors of human aldehyde dehydrogenase 1A1; P00352; Purified ALDH1A1, NADH fluorescence, propionaldehyde substrate; Potency, µM (doses to about 75.3 µM), for the others: at the top dose activity, negative = inhibition, usual class: inhibitors; hit rate 7.3% among 220,000; AID 1030; active = well fitted inhibition curve with a large enough effect, not every such curve was filed as active; inconclusive = small, poorly fitted or top-dose-only effect, or another doubt; inactive = no such curve, though single readings can be large or run the other way;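 also: potency is read from the fitted curve at half-maximal effect; plate controls were no enzyme wells and a reference inhibitor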
# NPSR antag = antagonists of human neuropeptide S receptor cAMP signaling. CHO-NPSR cells, cAMP TR-FRET, antagonist mode. Potency, µM (series often up to 38.3 µM), for inactives: top-dose activity change, negative = inhibition, most hits filed as inhibitors. hit rate 1% among 220,000. Q6W5P4; also: potency is read from the fitted curve at half-maximal effect; nearly all actives have a fitted effect of over 50% in size
# HPGD inh = inhibitors of human 15-hydroxyprostaglandin dehydrogenase (HPGD) | P15428 | hit rate 4.3% among 150,000 | Potency, µM, without a hit: at the highest dose activity change, negative = inhibition, usual class: inhibitors | purified HPGD, NADH fluorescence kinetic, PGE2 substrate; active = well fitted inhibition curve with a large enough effect, not every such curve was filed as active; inconclusive = small, poorly fitted or top-dose-only effect, or another doubt; inactive = no such curve, though single readings can be large or run the other way; also: potency is read from the fitted curve at half-maximal effect
# Target sequence (P15428 whole entry, looked up): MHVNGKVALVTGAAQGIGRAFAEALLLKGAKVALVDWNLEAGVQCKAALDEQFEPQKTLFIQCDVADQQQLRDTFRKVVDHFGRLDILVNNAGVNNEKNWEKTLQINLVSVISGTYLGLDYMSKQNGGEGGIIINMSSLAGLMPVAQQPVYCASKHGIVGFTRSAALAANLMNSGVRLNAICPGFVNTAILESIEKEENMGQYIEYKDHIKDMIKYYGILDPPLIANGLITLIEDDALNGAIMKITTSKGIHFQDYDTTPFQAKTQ
#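 20 nM HPGD preincubated 15 min at room temperature with compound in 50 mM Tris-HCl pH 8, 0.01% Tween 20. Started with 1 mM NAD+ and 30 uM prostaglandin E2; NADH fluorescence (360/450 nm) read 5 times over 30-s intervals, last minus first.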
# IMPase inh = membrane-permeable compound that blocks inositol monophosphatase | P97697 | CHO-M1 cells, IP1 accumulation, HTRF TR-FRET ratio | inhibition (IP1 accumulation), % at 46.1 µM | 120,000 tested, under 10 active; active = well fitted curve in the direction sought with a large enough effect in the signal ratio, not every such curve was filed as active; inconclusive = small, poorly fitted or top-dose-only effect, or a change in a side signal; inactive = no such curve, though single readings can be large or run the other way; the % refers to the signal ratio;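 also: cells stimulated with carbachol in lithium chloride buffer; plate controls were DMSO basal wells for no effect and reference inhibitor wells for full effect; higher means more IMPase inhibition seen as more IP1 and lower FRET ratio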
# Target sequence (P97697 whole entry, looked up): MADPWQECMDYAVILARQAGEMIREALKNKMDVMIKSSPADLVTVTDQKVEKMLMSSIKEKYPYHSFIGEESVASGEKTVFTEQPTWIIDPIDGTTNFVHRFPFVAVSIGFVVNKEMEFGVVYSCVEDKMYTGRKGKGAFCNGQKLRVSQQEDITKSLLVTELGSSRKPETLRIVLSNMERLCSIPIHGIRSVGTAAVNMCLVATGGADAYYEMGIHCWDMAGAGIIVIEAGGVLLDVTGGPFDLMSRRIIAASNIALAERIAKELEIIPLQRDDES
#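 Seeded CHO-M1 cells were dosed with compound at up to 46 uM, stimulated with carbachol for 30 min, then lysed in IP-One detection reagents. Higher IP1 lowers the TR-FRET signal.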
# IMPase Li cell = IMPase inhibition in cells with lithium potentiation; CHO-M1 cells, IP1 TR-FRET (IP-One), carbachol + lithium; Potency, µM (doses to about 59.4 µM), for the others: top-dose activity, negative = IMPase inhibition, most hits filed as inhibitors; hit rate 0.35% among 210,000; AID 1457;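 also: IP1 builds up when IMPase is blocked and the TR-FRET signal falls; potency is read from the fitted curve at half-maximal effect; plate controls were basal vehicle for no effect and high inhibitor control for full effect; nearly all actives have a fitted effect of over 50% in size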
#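 CHO cells stably expressing M1 receptor (2000/well) were cultured 16–30 h, then exposed to compounds with a small lithium addition for 30 min at 37C. IP1 was measured by TR-FRET competition; AC50 from Hill fits.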
# * marks the source's active call; other numbers are inactive results; ? = inconclusive; / = no result shown; [ ] = another dose, or the depositor's remark. Unless noted, calls follow the shape of the dose curve; as a rule, active = well fitted curve in the direction sought with a large enough effect; inconclusive = small, poorly fitted or top-dose-only effect, or another doubt; inactive = no such curve, though single readings can be large; an effect the other way counts as inactive or inconclusive. Unless noted, % is scaled to controls: 0 for no effect and ±100 for the full control effect.
SMILES,12-hLO inh,ALDH1A1 inh,NPSR antag,HPGD inh,IMPase inh,IMPase Li cell
CC(C)c1ccc(/C=C2\Oc3c(ccc(O)c3CN3CCN(C)CC3)C2=O)cc1,/,-2%,10µM*,/,/,2%
COc1cccc(C2C(C(=O)Nc3ccccc3)=C(C)N=c3s/c(=C/c4ccc(OCC(=O)O)cc4)c(=O)n32)c1 (centres undefined),-2%,-12%,-2%,-23%,/,1%
N#CC1=C(SCc2ccccc2)NC(=O)CC1c1ccco1 (centres undefined),-10%,22µM*,-7%[46.1 µM],-28%,8,14%[38.3 µM]
COc1cc(/C=N/Nc2ccc(Cl)cc2)ccc1OC(=O)c1cccs1,-14%,-23%,-2%,-9%,2,-4%
CCCC(c1nnnn1Cc1ccc(F)cc1)N1CCN(C)CC1 (centres undefined),/,-8%,1%,/,/,20%
Cc1ccc(C2CC(=O)C(C=NCCN3CCN(C(=S)Nc4ccc(F)cc4)CC3)=C(O)C2)cc1 (centres undefined),/,-13%,-13%,/,/,11%
Cn1nnnc1SCC(=O)N1CCCc2ccccc21,6%,2%,3%[46.1 µM],-7%,6,11%
CC(C)C(C(=O)O)N1C(=O)/C(=C/C=C/c2ccco2)SC1=S (centres undefined),?,?,-17%[46.1 µM],3.5µM*,5,9%[38.3 µM]
O=C(Nc1ccc(Cl)c(Cl)c1)N1CCSC1c1ccco1 (centres undefined),?,5µM*,?,22µM*,7,27%[38.3 µM]
Cc1cc(C(=O)N2CCCC(C(=O)c3cc(F)ccc3F)C2)c(C)o1 (centres undefined),/,14µM*,3%,/,/,13%
FC(F)(F)c1cccc(NC(=S)Nc2ccc(Cl)cc2Cl)c1,-7%,?,-10%[46.1 µM],-7%,4,6%[38.3 µM]
O=C(O)c1ccc(N/N=C/c2cn(Cc3ccccc3F)c3ccccc23)cc1,/,/,-54%,/,/,/
CCOC(=O)c1c(N)sc2c1CCC1C(=O)N(C3CCCCC3)C(=O)C21 (centres undefined),-10%,13µM*,-21%[46.1 µM],?,-2,23%[38.3 µM]
Cc1ccc(NC(=O)C2=C(O)c3sccc3N(C)S2(=O)=O)cc1,4%,-4%,-23%[46.1 µM],-5%,-3,0%
O=C(CN1C(=O)C(c2ccc(F)cc2)=NC12CCCC2)Nc1ccc(F)cc1,/,?,5%,/,/,9%
O=C(NCc1cccc(Cl)c1)c1ccc2c(c1)SC1=NS(=O)(=O)CCN12,/,1%,-3%,/,/,12%
COc1ccccc1C(=O)Oc1ccc2c(c1)O/C(=C\c1ccncc1)C2=O,0%,?,-30%,-27%,-5,12%
CCCC(O)(CCN1CCOCC1)c1ccc(Br)cc1 (centres undefined),-3%,5µM*,13%[46.1 µM],-8%,16,43%[38.3 µM]
CCc1nnc(NC(=O)CSc2nnc(CNc3ccc(F)cc3)n2C2CCCCC2)s1,-8%,10µM*,2%[46.1 µM],-9%,-9,-1%[38.3 µM]
Cn1nnnc1SCC1=C(C(=O)O)N2C(=O)C(NC(=O)C3CC3c3ccccc3)C2SC1 (centres undefined),/,10µM*,9%,/,/,-2%
CC(C)NC(=O)c1onc(CSc2cccc3ccccc23)c1C(=O)O,5%,?,-6%[46.1 µM],22µM*,-2,-4%[38.3 µM]
N=C1C=CC(=C(c2ccc(N)cc2)c2ccc(N)cc2)C=C1,-6%[11.4 µM],7%[13.5 µM],/,10µM*,/,28%
CCOC(=O)C1=C(c2cccc(Oc3ccccc3)c2)NC(=S)NC1C (centres undefined),?,0.32µM*,?,-26%,0,35%[38.3 µM]
Cc1ccc(-n2cccc2C(=S)N=P(N(C)C)(N(C)C)N(C)C)cc1,-5%,10µM*,-10%[46.1 µM],?,8,-7%[38.3 µM]
O=C(NCCc1c[nH]c2ccccc12)C1CCN(c2nnc(N3CCCC3=O)s2)CC1,-11%,0.32µM*,-6%[46.1 µM],-6%,6,2%[38.3 µM]
COCc1c(C#N)c(NCc2cc(OC)c(OC)c(OC)c2)nc(C)c1[N+](=O)[O-],/,/,-1%,/,/,/
CCN(CC)S(=O)(=O)c1ccc(N2CCOCC2)c(NS(=O)(=O)c2ccc(C(C)C)cc2)c1,3%,-2%,14%,-4%,/,7%
Cc1cc(C)c(O)c(-c2cc(C(=O)NCc3ccccc3)[nH]n2)c1,-11%,?,?,-13%,-2,46%[38.3 µM]
